About 79,000 compounds went through this panel and 15% of them were active in at least one assay; those are over-represented in the sample as a whole. Calls of active or inactive are those of the source. Cut-off read from the data, not from the text of the source: active = growth inhibition above about 70%; inactive = the rest.
What was measured:
[1] = NCI Yeast Anticancer Drug Screen. Data for the rad50 strain (AID 155);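 note: 0% = growth of vehicle-only cultures of the same strain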; settings: S. cerevisiae rad50 strain growth inhibition, active compounds read high
How it was run: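 A DNA repair-deficient yeast mutant serves as the test organism; compound-induced growth inhibition is calculated against vehicle-treated cells.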

[2] = NCI Yeast Anticancer Drug Screen. Data for the mec2-1 strain (AID 157); settings: S. cerevisiae mec2-1 strain, active compounds read high
How it was run: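 Readout is yeast growth inhibition, normalised to vehicle-treated controls, in the mec2-1 strain exposed to compound.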

[3] = NCI Yeast Anticancer Drug Screen. Data for the sgs1 mgt1 strain (AID 161);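 note: 0% = growth of cultures given vehicle only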; settings: S. cerevisiae sgs1 mgt1 strain, active compounds read high
How it was run: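 Percent growth inhibition was derived by comparing compound-exposed mutant yeast with vehicle-exposed cultures. The strain carries alterations in DNA damage repair.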

[4] = NCI Yeast Anticancer Drug Screen. Data for the cln2 rad14 strain (AID 165);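 note: 0% = growth equal to vehicle treated cultures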; settings: S. cerevisiae cln2 rad14 strain, active compounds read high
How it was run: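 Relative to vehicle controls, growth inhibition of compound-treated cln2 rad14 yeast was recorded.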

[5] = NCI Yeast Anticancer Drug Screen. Data for the bub3 strain (AID 167); settings: S. cerevisiae bub3 mutant strain, active compounds read high
How it was run: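 Inhibition values come from growth of compound-treated mutant yeast normalised to vehicle-treated controls.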

[6] = NCI Yeast Anticancer Drug Screen. Data for the mlh1 rad18 strain (AID 175); settings: S. cerevisiae mlh1 rad18 strain growth inhibition, active compounds read high
How it was run: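 Test agents were incubated with a yeast strain of defined genotype (DNA damage repair defect). Inhibition of growth was derived by comparison with vehicle-exposed cultures.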

[7] = at 5.0 µM (retest, dose inferred, filed as 0.5)
[8] = at 50.0 µM (retest, dose inferred, filed as 5.0)

Measured: growth inhibition

O=C(NNc1ccccc1)c1cccc([N+](=O)[O-])c1
inactive: [1]; [7] 23% | [2]; [7] 31% | [3]; [7] 39% | [4]; [7] 28% | [5]; [7] 29% | [6]; [7] 29%
active: [1]; [8] 98% | [1]; at 50.0 µM 98.2% | [2]; [8] 99% | [2]; at 50.0 µM 98.5% | [3]; [8] 99% | [3]; at 50.0 µM 98.8% | [4]; [8] 98% | [4]; at 50.0 µM 93.7% | [5]; [8] 99% | [5]; at 50.0 µM 99.4% | [6]; [8] 98% | [6]; at 50.0 µM 98.8%

COC1=CC(=O)C(O)=C/C1=C\C=C\c1ccccc1
active: [1]; [8] 97% | [1]; at 50.0 µM 95% | [2]; [8] 99% | [2]; at 50.0 µM 97% | [3]; [7] 84% | [3]; [8] 99% | [3]; at 50.0 µM 97% | [4]; [8] 99% | [4]; at 50.0 µM 95.3% | [5]; [8] 98% | [5]; at 50.0 µM 96.6% | [6]; [7] 83% | [6]; [8] 99% | [6]; at 50.0 µM 96.8%
inactive: [1]; [7] 67% | [2]; [7] 59% | [4]; [7] 50% | [5]; [7] 36%

CC1(c2ccc(F)cc2)OC(=O)c2c1ccc1ccccc21 (configuration not stated)
active: [2]; [8] 78% | [3]; [8] 81% | [4]; [8] 70% | [5]; [8] 88% | [5]; at 50.0 µM 72.6% | [6]; [8] 84%
inactive: [1]; [7] -7% | [1]; [8] 68% | [1]; at 50.0 µM 56.2% | [2]; [7] -5% | [2]; at 50.0 µM 42.8% | [3]; [7] 0% | [3]; at 50.0 µM 56.5% | [4]; [7] -15% | [4]; at 50.0 µM -2.35% | [5]; [7] -6% | [6]; [7] -9% | [6]; at 50.0 µM 29.5%

Nc1c(NCc2ccccc2)ccc2ncccc12
active: [1]; [8] 93% | [1]; at 50.0 µM 95.2% | [2]; [8] 97% | [2]; at 50.0 µM 93.4% | [3]; [8] 94% | [3]; at 50.0 µM 93.2% | [4]; [8] 71% | [4]; at 50.0 µM 96.4% | [5]; [8] 93% | [5]; at 50.0 µM 98% | [6]; [8] 96% | [6]; at 50.0 µM 98.1%
inactive: [1]; [7] -10% | [2]; [7] -17% | [3]; [7] -7% | [4]; [7] -7% | [5]; [7] 2% | [6]; [7] 6%

CC(=O)c1c(O)ccc2nc3ccccc3nc12
active: [1]; [8] 87% | [1]; at 50.0 µM 94% | [2]; [8] 92% | [2]; at 50.0 µM 91.5% | [3]; [8] 89% | [3]; at 50.0 µM 82.6% | [4]; [8] 86% | [4]; at 50.0 µM 82.8% | [5]; [8] 85% | [5]; at 50.0 µM 92% | [6]; [8] 91% | [6]; at 50.0 µM 94.5%
inactive: [1]; [7] 11% | [2]; [7] 20% | [3]; [7] 14% | [4]; [7] 12% | [5]; [7] 22% | [6]; [7] 39%

Clc1nnc(Cl)s1
active: [5]; [8] 72%
inactive: [1]; [7] 3% | [1]; [8] 36% | [1]; at 50.0 µM 29.1% | [2]; [7] 8% | [2]; [8] 54% | [2]; at 50.0 µM 21.6% | [3]; [7] 2% | [3]; [8] 67% | [3]; at 50.0 µM 19.4% | [4]; [7] 1% | [4]; [8] 9% | [4]; at 50.0 µM 25.9% | [5]; [7] 5% | [5]; at 50.0 µM 23.9% | [6]; [7] 5% | [6]; [8] 53% | [6]; at 50.0 µM 18.9%

CC(C)O[C@H]1N(C2CC(N=[N+]=[N-])C(CO)O2)C(=O)NC(=O)[C@]1(C)Br (some centres not stated)
active: [1]; at 50.0 µM 87.1% | [2]; at 50.0 µM 91.2% | [3]; at 50.0 µM 90.5% | [4]; at 50.0 µM 89% | [5]; at 50.0 µM 90.5% | [6]; at 50.0 µM 91.1%
inactive: [1]; [7] 14% | [1]; [8] 48% | [2]; [7] -6% | [2]; [8] 57% | [3]; [7] 0% | [3]; [8] 56% | [4]; [7] 4% | [4]; [8] 37% | [5]; [7] -7% | [5]; [8] 40% | [6]; [7] -4% | [6]; [8] 63%

O=C(N/N=C/c1ccccc1[O-])c1ccccc1O.O=C(N/N=C/c1ccccc1[O-])c1ccccc1O.[Mn+2]
active: [1]; [8] 99% | [1]; at 50.0 µM 99.2% | [2]; [8] 98% | [2]; at 50.0 µM 99.8% | [3]; [8] 100% | [3]; at 50.0 µM 97.7% | [4]; [8] 99% | [4]; at 50.0 µM 99% | [5]; [8] 99% | [5]; at 50.0 µM 99.6% | [6]; [8] 99% | [6]; at 50.0 µM 97.8%
inactive: [1]; [7] 48% | [2]; [7] 39% | [3]; [7] 63% | [4]; [7] 28% | [5]; [7] 48% | [6]; [7] 40%

COC1OC(CBr)C(OC(C)=O)C(OC(C)=O)C1OC(C)=O (configuration not stated)
active: [5]; at 50.0 µM 82.3%
inactive: [1]; [7] 7% | [1]; [8] -3% | [1]; at 50.0 µM 5.9% | [2]; [7] 5% | [2]; [8] 3% | [2]; at 50.0 µM 13.2% | [3]; [7] 8% | [3]; [8] 3% | [3]; at 50.0 µM -3.6% | [4]; [7] 5% | [4]; [8] 30% | [4]; at 50.0 µM 8.7% | [5]; [7] 6% | [5]; [8] 3% | [6]; [7] -2% | [6]; [8] 2% | [6]; at 50.0 µM 18.9%

Source: PubChem BioAssay (NCI)
